Only some compounds are listed: those with a hit (about 8.1% of all), similar ones and a draw of the others.
KB-V1 MDR tox – KB-V1 MDR subline cytotoxicity. KB-V1 MDR cells viability, CellTiter-Glo, 72 h. Potency, µM (titrated, usually from 46.1 µM), usual class: cytotoxic. hit rate 3.4% among 400,000. AID 1347076; note: % is set by controls: 0 for no effect and ±100 for the full control effect; nearly all actives have a fitted effect of over 60% in size
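Cells of the MDR subline KB-V1 are plated, dosed with compound at multiple concentrations, and incubated 72 h at 37 degrees C; CellTiter-Glo is then added and luminescence read after 10 min.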
KB-3-1 cytotox – kills parental KB-3-1 adenocarcinoma cells; KB-3-1 viability, CellTiter-Glo ATP luminescence, 72 h; Potency, µM (doses to about 46.1 µM), usual class: cytotoxic; hit rate 1.4% among 400,000; note: % is set by controls: 0 for no effect and ±100 for the full control effect; nearly all actives have a fitted effect of over 60% in size
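Parental KB-3-1 viability, qHTS format: 72 h compound exposure, 37 °C; CellTiter-Glo; media-only wells and DMSO plates as controls; concentration-effect fits on corrected data.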
SW480 rereplic – inducers of DNA re-replication in SW480 colon cancer cells. SW480 DNA re-replication, Hoechst DNA content imaging, 48 h. Potency, µM (series often up to 46.1 µM), for inactives: at the highest dose re-replication activation, usual class: activators. hit rate 1.8% among 340,000. AID 624297; note: % of control where 0% means no effect; nearly all actives have a fitted effect of over 55% in size
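Hoechst fluorescence of nuclei (405 nm excitation, 500-530 nm emission) measured by plate-scanning imager after 48 hr compound exposure at 37 C; re-replication scored as increased number of nuclei with elevated intensity.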
ELG1 repair inh – ELG1-dependent DNA repair inhibition | Potency, µM (top dose mostly 46.1 µM), for inactives: at the top dose activity change, negative = inhibition, usual class: inhibitors | HEK293T ELG1-luciferase reporter, luminescence, 16 h; DNA damage induced by 5-fluorouridine | AID 504467 | hit rate 2.3% among 330,000; note: % is set by controls: 0 for no effect and ±100 for the full control effect; nearly all actives have a fitted effect of over 55% in size
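Quantitative HTS, concentration-response format. 2,000 cells/well co-treated with 5-fluorouridine and compound, 16 hr in 5% CO2 at 37 °C; ONE-Glo luminescence read after 30 min.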
MCF10A rereplic – inducers of DNA re-replication in MCF 10A breast cells; MCF 10A DNA re-replication, Hoechst nuclear intensity, 48 h; Potency, µM (doses to about 46.1 µM), for the others: at the highest dose activity, positive = re-replication, actives largely listed as activators; hit rate 2.9% among 350,000; note: % of control where 0% means no effect; nearly all actives have a fitted effect of over 50% in size
An asterisk follows results filed as active; ! = not confirmed by another sample. Calls come from the whole dose curve; as a rule, active = well fitted curve in the direction sought with a large enough effect; inconclusive = small, poorly fitted or top-dose-only effect, or another doubt; inactive = no such curve, though single readings can be large; an effect the other way counts as inactive or inconclusive. Potency is the fitted concentration of half-maximal effect.

How did COc1cc(/C=C2/SC(=Nc3ccc(O)cc3)NC2=O)ccc1O do in these assays?
KB-V1 MDR tox: inconclusive; KB-3-1 cytotox: 9.2µM*; SW480 rereplic: 4.6µM*; ELG1 repair inh: inconclusive; MCF10A rereplic: 5.2µM*

What do the screens show for `Cn1c(NCCCN2CCOCC2)nc2c1c(=O)n(Cc1ccc(Cl)c(Cl)c1)c(=O)n2C`?
KB-V1 MDR tox: 15µM*; KB-3-1 cytotox: inactive; SW480 rereplic: 1%; ELG1 repair inh: -28%; MCF10A rereplic: inconclusive

How did COc1ccc(S(=O)(=O)Nc2cc(-c3cn4ccc(C)cc4n3)ccc2C)cc1OC do in these assays?
KB-V1 MDR tox: inactive; KB-3-1 cytotox: inactive

How did COc1ccc2[nH]c(CN3CCC(CO)(CCOc4ccccc4)CC3)c(C)c2c1 do in these assays?
KB-V1 MDR tox: inconclusive; KB-3-1 cytotox: inactive; SW480 rereplic: -42%; ELG1 repair inh: inconclusive; MCF10A rereplic: 21µM*

How did Cc1ccc(OCCC(=O)OCC(=O)Nc2ccc(Cl)cn2)cc1 do in these assays?
KB-V1 MDR tox: inactive; KB-3-1 cytotox: inactive; SW480 rereplic: -5%; ELG1 repair inh: -2%; MCF10A rereplic: 1%

How did O=C(CN1CCN(S(=O)(=O)c2ccc3c(c2)OCCCO3)CC1)N1CCc2ccccc21 do in these assays?
KB-V1 MDR tox: inactive; KB-3-1 cytotox: inactive

What do the screens show for `O=C(Nc1ccccc1-c1nc2ccccc2[nH]1)c1ccc(S(=O)(=O)N2CCCCC2)cc1`?
KB-V1 MDR tox: inconclusive; KB-3-1 cytotox: inactive; SW480 rereplic: 5%; ELG1 repair inh: 4%; MCF10A rereplic: inconclusive

What do the screens show for `COc1ccc(C2=NCCc3cc(OC)c(OC)cc32)cc1`?
KB-V1 MDR tox: inactive; KB-3-1 cytotox: inactive; SW480 rereplic: -72%; ELG1 repair inh: -5%; MCF10A rereplic: -56%

How did CCN(CC)CCn1c(NC(=O)c2ccc(C(F)(F)F)cc2)nc2ccccc21 do in these assays?
KB-V1 MDR tox: inactive; KB-3-1 cytotox: inactive; SW480 rereplic: 1%; ELG1 repair inh: inconclusive; MCF10A rereplic: 21µM*

How did CCS(=O)(=O)N1CCC(c2nc(-c3ccc(C(F)(F)F)cc3)no2)CC1 do in these assays?
KB-V1 MDR tox: inactive; KB-3-1 cytotox: 6.5µM*; SW480 rereplic: -3%; ELG1 repair inh: 6.3µM*; MCF10A rereplic: -6%

What do the screens show for `Cc1cccc(N2CCN(C(=O)N3CCOCC3)CC2)c1C`?
KB-V1 MDR tox: inconclusive; KB-3-1 cytotox: 21µM*; SW480 rereplic: 16µM*; ELG1 repair inh: 0%; MCF10A rereplic: inconclusive

Results for O=C(NCCNC(=O)c1ccc(-c2ccc(Cl)c(Cl)c2)o1)c1cnccn1 ?
KB-V1 MDR tox: inconclusive; KB-3-1 cytotox: inactive; SW480 rereplic: -5%; ELG1 repair inh: 4%; MCF10A rereplic: 9%

How did CN(Cc1cccs1)C(=O)c1cccc(S(=O)(=O)N2CCCCCC2)c1 do in these assays?
KB-V1 MDR tox: 18µM*; KB-3-1 cytotox: inactive; SW480 rereplic: -1%; ELG1 repair inh: -10%; MCF10A rereplic: 12%

How did COC(=O)CSC1=C(C#N)C(c2ccc(C)o2)CC(=O)N1 (stereo unspecified) do in these assays?
KB-V1 MDR tox: inconclusive; KB-3-1 cytotox: 18µM*; SW480 rereplic: 5.8µM*; ELG1 repair inh: -4%; MCF10A rereplic: inconclusive

What do the screens show for `Cc1ccc(N/C(N)=N/c2nc(CSc3ccccn3)cc(=O)[nH]2)c(C)c1`?
KB-V1 MDR tox: inconclusive; KB-3-1 cytotox: inactive; SW480 rereplic: 2%; ELG1 repair inh: inconclusive; MCF10A rereplic: 28%

What do the screens show for `CCN(CC)c1ccc(/C=N/OCC(=O)N2CCCc3ccccc32)cc1`?
KB-V1 MDR tox: inactive; KB-3-1 cytotox: inactive; SW480 rereplic: 17%; ELG1 repair inh: -3%; MCF10A rereplic: 16µM*

Results for COc1ccc(-c2ccc(N(C)C)cc2)cc1[C@H]1[C@@H]2C=CCC[C@@]2(C)C(=O)N1Cc1ccccc1 ?
KB-V1 MDR tox: inconclusive; KB-3-1 cytotox: 18µM*; SW480 rereplic: inconclusive; ELG1 repair inh: inconclusive; MCF10A rereplic: 17%

Results for COc1cccc(NC(=O)Cn2cc(C=O)c3ccccc32)c1 ?
KB-V1 MDR tox: inconclusive; KB-3-1 cytotox: inactive; SW480 rereplic: 2%; ELG1 repair inh: inconclusive; MCF10A rereplic: 3%

What do the screens show for `Cc1ccc(OCCCCn2ccnc2C)c(C)c1`?
KB-V1 MDR tox: inconclusive; KB-3-1 cytotox: inactive; SW480 rereplic: 7%; ELG1 repair inh: 12µM*; MCF10A rereplic: 15µM*

Results for CCCCCCCCCCCNC(=O)c1ccoc1C ?
KB-V1 MDR tox: inactive; KB-3-1 cytotox: inactive; SW480 rereplic: -3%; ELG1 repair inh: -8%; MCF10A rereplic: 26µM*

Results for COc1ccc(C(=O)C2CCN(C(=O)c3ccco3)CC2)cc1 ?
KB-V1 MDR tox: 23µM*; KB-3-1 cytotox: inactive; SW480 rereplic: 1%; ELG1 repair inh: -12%; MCF10A rereplic: 3%

Results for COc1ccc(CNC(=O)CN(c2ccccc2OC)S(=O)(=O)c2cccs2)cc1 ?
KB-V1 MDR tox: inactive; KB-3-1 cytotox: inactive; SW480 rereplic: -7%; ELG1 repair inh: inconclusive; MCF10A rereplic: -5%

What do the screens show for `COc1ccc(NC(=O)c2cccc(S(=O)(=O)N3CCCCCC3)c2)cc1`?
KB-V1 MDR tox: inconclusive; KB-3-1 cytotox: inconclusive; SW480 rereplic: -4%; ELG1 repair inh: 21µM*; MCF10A rereplic: 5%

How did COC(=O)c1ccc(CCc2cc(O)c(Br)cc2O)cc1 do in these assays?
KB-V1 MDR tox: inactive; KB-3-1 cytotox: inconclusive; SW480 rereplic: inconclusive; MCF10A rereplic: inconclusive

Results for CC1=C(/C=N/Nc2ccc([N+](=O)[O-])cc2[N+](=O)[O-])C(C)(C)CCC1 ?
KB-V1 MDR tox: inconclusive; KB-3-1 cytotox: 16µM*; SW480 rereplic: 2%; ELG1 repair inh: 1%; MCF10A rereplic: 15%

What do the screens show for `C#CCOc1ccc(C2C3=C(CC(C)(C)CC3=O)N(CC(=O)O)C3=C2C(=O)CC(C)(C)C3)cc1OC`?
KB-V1 MDR tox: inactive; KB-3-1 cytotox: inactive; SW480 rereplic: -5%; ELG1 repair inh: 2%; MCF10A rereplic: -1%

Results for COc1ccc(Br)cc1[C@H]1[C@@H]2C=CCC[C@@]2(C)C(=O)N1Cc1ccccc1 ?
KB-V1 MDR tox: inconclusive; KB-3-1 cytotox: inconclusive; SW480 rereplic: 11%; ELG1 repair inh: inconclusive; MCF10A rereplic: inconclusive

How did C=CCOc1ccc(/C=C2\SC(=S)N(N3CCOCC3)C2=O)cc1 do in these assays?
KB-V1 MDR tox: inactive; KB-3-1 cytotox: inactive; SW480 rereplic: 5.8µM*; ELG1 repair inh: -8%; MCF10A rereplic: -3%

How did O=S(=O)(c1cccc(F)c1)N1CCN(c2nc(-c3cccnc3)nc3ccccc23)CC1 do in these assays?
KB-V1 MDR tox: inconclusive; KB-3-1 cytotox: inconclusive; SW480 rereplic: -17%; ELG1 repair inh: 10µM*; MCF10A rereplic: inconclusive
